Compounds with a hit are over-represented: about 28% of the library has one in this group of screens.
CYP2C9 inhib = blockers of cytochrome P450 2C9 activity – biochemical, luminescence, ADME assay, primary screen. P11712. CYP2C9 Supersomes, luciferin-H conversion. inhibition, % at 5 µM. 20% of 96,000 active. AID 777, 2007;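 active means blocking of liver enzyme CYP2C9 beyond about 50% at 5 µM, limit read from the data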
CYP2C9 act = human CYP2C9 activators, primary screen, biochemical, luminescence; Cytochrome P450 2C9 (Homo sapiens), P11712; recombinant CYP2C9, luciferin-H conversion; hits give high values; factor 1 = untreated enzyme, 0 = blocked; activation factor at 5 µM; 1.4% of 96,000 active; AID 1024, 2008;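 active means activation factor of 2 or more for CYP2C9 at a 5 µM dose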;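 further: 0 = sulfaphenazole-blocked wells and 1 = vehicle-only wells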
CD11b adhes enh = enhancers of CD11b/CD18 adhesion to fibrinogen, primary screen, K562 cells, luminescence | activation, % at 10 µM | Integrin beta-2 (Homo sapiens) + Integrin alpha-M (Homo sapiens), P05107+P11215 | 0.07% of 93,000 active | ATPlite luminescence;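 active means 10 µM primary screen giving 50% or more activity, confirmed by 40% or more on retest at that dose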
CYP2C19 inhib = blockers of cytochrome P450 2C19 activity – biochemical, luminescence, ADME assay, primary screen. P33261. CYP2C19 Supersomes, luciferin-H EGE luminescence, 30 min. inhibition, % at 5 µM. 21% of 96,000 active. AID 778, 2007;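 active means CYP2C19 inhibition above a set limit at 5 µM in the primary screen, cut at about 50% in these data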;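 further: plate controls were negative control wells for no effect and 2.5 mM tranylcypromine positive control for full effect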
Target sequence (P33261 whole entry, looked up): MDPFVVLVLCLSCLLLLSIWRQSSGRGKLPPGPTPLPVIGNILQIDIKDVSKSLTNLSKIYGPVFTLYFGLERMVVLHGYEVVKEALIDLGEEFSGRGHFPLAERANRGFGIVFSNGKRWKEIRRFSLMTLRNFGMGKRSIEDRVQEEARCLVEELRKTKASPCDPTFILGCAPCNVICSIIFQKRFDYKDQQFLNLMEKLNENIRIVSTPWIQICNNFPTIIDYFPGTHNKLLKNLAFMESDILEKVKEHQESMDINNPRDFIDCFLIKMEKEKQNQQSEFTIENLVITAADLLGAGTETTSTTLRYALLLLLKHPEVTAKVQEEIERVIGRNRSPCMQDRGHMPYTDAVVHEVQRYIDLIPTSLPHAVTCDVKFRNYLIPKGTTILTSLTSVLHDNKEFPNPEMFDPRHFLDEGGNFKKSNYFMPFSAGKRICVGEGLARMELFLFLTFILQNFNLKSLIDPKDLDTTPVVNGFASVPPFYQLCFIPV
CYP2C19 act = human CYP2C19 activators, primary screen, biochemical, luminescence; recombinant CYP2C19, luciferin-H EGE luminescence; hits give high values; 0 = fully inhibited enzyme, 1 = untreated enzyme; activation factor at 5 µM; 96,000 tested, under 10 active; AID 1025, 2008;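 active means activation factor of at least 2 at 5 µM in the primary screen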;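 further: 0 = wells with 2.5 mM tranylcypromine and 1 = vehicle-only wells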
CD11b adhes inh = inhibitors of CD11b/CD18 adhesion to fibrinogen, primary screen, K562 cells, luminescence; ATPlite luminescence; Mn2+ added to activate the integrin; inhibition, % at 10 µM; 0.54% of 93,000 active;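 active means primary inhibition of 50% or more at 10 µM, then 40% or more on retest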
* = called active by the depositor; nt = not tested or not shown.

SMILES	CYP2C9 inhib	CYP2C9 act	CD11b adhes enh	CYP2C19 inhib	CYP2C19 act	CD11b adhes inh
COc1ccc(C(C(=O)NC2CCCC2)N(Cc2ccc(C)cc2)C(=O)c2ccn[nH]2)cc1OC (stereo not drawn)	19.6	0.8	nt	12.9	0.9	nt
C=CCn1c(SCc2c(C)noc2C)nnc1C1COc2ccccc2O1 (stereo not drawn)	61.3*	0.4	-1.5	33.2	0.7	0.5
CC(C)Cc1csc(NC(=O)c2ccc(Cl)cc2)c1C(=O)O	nt	nt	-7.1	nt	nt	100.4*
CC(OC(=O)C1CCN(S(=O)(=O)c2ccccc2)CC1)C(=O)Nc1ncc(Cl)cc1Cl (stereo not drawn)	92.8*	0.1	1.2	75.4*	0.2	-8.3
CCOC(=O)CSc1nnc(C)n1N	-2.2	1	-1.7	3.2	1	3.9
CCc1c(O)nc(SCc2ccccc2)n(C(C)CC)c1=O (stereo not drawn)	46.3	0.5	0.6	13.0	0.9	12.6
O=C(NOC(=O)c1cc(Br)ccc1Cl)c1cccs1	-3.6	1	nt	-6.3	1.1	nt
O=C(Cc1ccccc1)Nc1cc(C(=O)c2ccccc2)ccc1N1CCOCC1	89.7*	0.1	-1.3	68.7*	0.3	-33.2
COc1ccc(OC)c(/C(O)=C/C(=O)C(=O)Nc2ccccc2OC)c1	-13.6	1.1	1.1	3.6	1	-16.7
COc1ccc(F)cc1S(=O)(=O)N1CCCC(C)C1 (stereo not drawn)	-79.2	1.8	-8.4	66.7*	0.3	3.2
O=C(CCCN1C(=O)c2ccccc2C1=O)Nc1ccc(Br)cn1	10.4	0.9	0.3	-4.5	1	-0.3
COCCNC(=O)CSc1nc(-c2ccc(OC)c(OC)c2)cc(C(F)(F)F)n1	60.5*	0.4	5.5	35.5	0.6	-13.9
Cc1nc(C(=O)N(C)C)nn1-c1cc(Cl)ccc1Cl	-7.1	1.1	-5.4	-14.5	1.1	-0.4
CCCOc1ccc(N2C(=O)CC(NCCc3ccc(S(N)(=O)=O)cc3)C2=O)cc1 (stereo not drawn)	9.8	0.9	-0.8	-3.0	1	-2.4
CCOC(=O)c1c(CC(C)C)csc1NC(=O)C(C)C	-10.5	1.1	2.9	20.8	0.8	-0.1
CC1CCN(CC(O)COCCC23CC4CC(CC(C4)C2)C3)CC1 (stereo not drawn)	-7.1	1.1	2.4	32.2	0.7	11.1
O=C(COC(=O)c1ccccc1Nc1ccccc1)c1ccccc1	56.9*	0.4	nt	29.9	0.7	nt
CC1(C)CC(=O)C(CC2=C(O)CC(C)(C)CC2=O)C(=O)C1	2.8	1	-4.8	51.2*	0.5	-4.1
O=C(Nc1ccc(F)cc1F)c1cc2nc3c(c(C(F)(F)F)n2n1)CCCC3	nt	nt	99.7	nt	nt	10.3
COc1ccc(Nc2nc(NCc3ccco3)nc(N/N=C/c3ccccc3F)n2)cc1	nt	nt	6.3	nt	nt	-4.0
O=C(Cn1cnc2ccccc2c1=O)c1c[nH]c2ccccc12	30.8	0.7	-6.4	53.4*	0.5	-8.9
N#Cc1c(NC(=O)CSc2nnc(-c3ccccc3O)n2-c2ccccc2)sc2c1CCCC2	67.2*	0.3	16.5	74.1*	0.3	4.6
COc1ccc(CCNC(=S)Nc2cc(C)ccc2C)cc1	53.8*	0.5	-6.4	67.0*	0.3	-35.5
CCN(C(=O)CCS(=O)(=O)c1ccc(Br)cc1)c1ccc2c(c1)OCO2	6.1	0.9	3.0	67.0*	0.3	-2.7
O=C(CSCc1ccccc1Br)N/N=C/c1ccc2c(c1)OCO2	nt	nt	-5.3	nt	nt	69.4
O=C1c2ccccc2CCC12N=NCC2c1ccc(Cl)cc1 (stereo not drawn)	15.0	0.8	nt	84.4*	0.2	nt
CCOC(=O)CSc1nnc(CNC(=O)c2ccco2)n1C	-10.2	1.1	-6.0	-17.7	1.2	-0.3
CCC(Sc1nc2ccccc2s1)C(=O)Nc1nnc(C)s1 (stereo not drawn)	67.2*	0.3	-2.9	27.4	0.7	-11.6

Assay outcomes: PubChem BioAssay, Sanford-Burnham Center for Chemical Genomics
